According to PubChem BioAssay (EPA / NIEHS):
Active and inactive are the calls of the source. How the source made its calls: active means hit-call score of the fitted dose curve at least 0.9, where 1 is the maximum; inactive means score below 0.9.

What was measured:
Details in all cases: mRNA level, 48 h; actives raise or lower the signal
[1] = read-out: Cytochrome P450 (CYP1A1), CYP1A1 (gene 1543); assay: LTEA_HepaRG_CYP1A1: Life Technologies and Expression Analysis (LTEA) Assay for Cytochrome P450 (CYP1A1) using HepaRG (AID 2283454)
Procedure, shortened: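 HepaRG, 48 h post-plating switched to serum-free induction medium; 8-pt conc-response (top 100 uM, half-log, 0.5% DMSO), duplicates, 48 h. Lysis in RLT, TaqMan qRT-PCR for CYP1A1; gain or loss vs DMSO.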

[2] = read-out: CFLAR gene, CFLAR (gene 8837); assay: LTEA_HepaRG_CFLAR: Life Technologies and Expression Analysis (LTEA) Assay for CFLAR gene using HepaRG (AID 2283455)
Procedure, shortened: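 qRT-PCR read-out (Fluidigm/TaqMan) of CFLAR mRNA, normalized to three housekeeping genes, in differentiated human HepaRG cells after 48 h chemical exposure; 8-point half-log series from 100 uM in 0.5% DMSO; bidirectional curve fitting versus DMSO.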

[3] = read-out: Forkhead box O1 (FOXO1), FOXO1 (gene 2308); assay: LTEA_HepaRG_FOXO1: Life Technologies and Expression Analysis (LTEA) Assay for Forkhead box O1 (FOXO1) using HepaRG (AID 2283456)
Procedure, shortened: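 HepaRG, 48 h exposure, 8-pt half-log series from 100 uM in 0.5% DMSO, duplicates; Fluidigm qRT-PCR mRNA, housekeeping-normalised; bidirectional fit vs DMSO baseline.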

[4] = read-out: Forkhead box O3 (FOXO3), FOXO3 (gene 2309); assay: LTEA_HepaRG_FOXO3: Life Technologies and Expression Analysis (LTEA) Assay for Forkhead box O3 (FOXO3) using HepaRG (AID 2283459)
Procedure, shortened: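 qRT-PCR readout of FOXO3 transcript, normalized to three housekeeping genes (ACTB, GAPDH, POLR2A); gain or loss fitted against 0.5% DMSO vehicle. HepaRG cells, 48 h chemical exposure, 8-point half-log series, top 100 uM.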

[5] = read-out: growth arrest and DNA damage 45 (GADD45B), GADD45B (gene 4616); assay: LTEA_HepaRG_GADD45B: Life Technologies and Expression Analysis (LTEA) Assay for growth arrest and DNA damage 45 (GADD45B) using HepaRG (AID 2283461)
Procedure, shortened: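 HepaRG, ~100,000 cells/well, 48 h plating; serum-free induction medium; cpd 100 uM top, half-log x8, 0.5% DMSO, duplicate, 48 h; lysis in RLT, RNA isolation, qRT-PCR; norm ACTB/GAPDH/POLR2A; bidirectional fit vs DMSO.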

[6] = read-out: ABC Transporter (ABCC3), ABCC3 (gene 8714); assay: LTEA_HepaRG_ABCC3: Life Technologies and Expression Analysis (LTEA) Assay for ABC Transporter (ABCC3) using HepaRG (AID 2283462)
Procedure, shortened: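 Human HepaRG, 48 h dosing, 8-pt half-log series from 100 uM, 0.5% DMSO vehicle, duplicates. ABCC3 mRNA by TaqMan qRT-PCR, housekeeping-normalized; bidirectional curve fit vs DMSO.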

[7] = read-out: ABC Transporter (ABCB11), ABCB11 (gene 8647); assay: LTEA_HepaRG_ABCB11: Life Technologies and Expression Analysis (LTEA) Assay for ABC Transporter (ABCB11) using HepaRG (AID 2283463)
Procedure, shortened: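 HepaRG, 48 h exposure, 8-pt half-log CRC top 100 uM, 0.5% DMSO vehicle, duplicates. Readout: TaqMan qRT-PCR of ABCB11 mRNA, housekeeping-normalized (ACTB/GAPDH/POLR2A). Bidirectional fit vs DMSO baseline.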

[8] = read-out: ABC Transporter (ABCC2), ABCC2 (gene 1244); assay: LTEA_HepaRG_ABCC2: Life Technologies and Expression Analysis (LTEA) Assay for ABC Transporter (ABCC2) using HepaRG (AID 2283464)
Procedure, shortened: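 HepaRG, 48 h post-plating; serum-free induction medium; cpd 8-pt, 100 uM top, half-log, 0.5% DMSO, duplicate, 48 h. Readout: ABCC2 mRNA by qRT-PCR, norm. ACTB/GAPDH/POLR2A. Bidirectional fit vs DMSO baseline.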

[9] = read-out: Broad substrate specificity ATP-binding cassette transporter ABCG2 (Homo sapiens) (UniProt Q9UNQ0); assay: LTEA_HepaRG_ABCG2: Life Technologies and Expression Analysis (LTEA) Assay for ABC Transporter (ABCG2) using HepaRG (AID 2283465)
Procedure, shortened: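 HepaRG, 48 h exposure, 8-pt half-log series from 100 uM, 0.5% DMSO vehicle, duplicates. Readout: ABCG2 transcript by qRT-PCR (Fluidigm array), housekeeping-normalized; bidirectional curve fit relative to DMSO baseline.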

[10] = read-out: ATP-citrate lyase (ACLY), ACLY (gene 47); assay: LTEA_HepaRG_ACLY: Life Technologies and Expression Analysis (LTEA) Assay for ATP-citrate lyase (ACLY) using HepaRG (AID 2283466)
Procedure, shortened: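 qRT-PCR readout of ACLY transcript after 48 h chemical treatment of HepaRG cells; expression normalized to three housekeeping genes. Eight-point half-log series, highest 100 uM, 0.5% DMSO vehicle. Gain or loss fitted against DMSO baseline.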

[11] = read-out: Peroxisomal acyl-coenzyme A oxidase 1 (ACOX1) gene, ACOX1 (gene 51); assay: LTEA_HepaRG_ACOX1: Life Technologies and Expression Analysis (LTEA) Assay for Peroxisomal acyl-coenzyme A oxidase 1 (ACOX1) gene using HepaRG (AID 2283467)
Procedure, shortened: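 HepaRG, 48 h chemical exposure, 8-pt half-log series from 100 uM top, 0.5% DMSO vehicle, duplicates. Readout: ACOX1 mRNA by Fluidigm qRT-PCR, housekeeping-normalized; bidirectional fit vs DMSO baseline.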

[12] = read-out: Alkaline Phosphatase, Placental (ALPP) gene, ALPP (gene 250); assay: LTEA_HepaRG_ALPP: Life Technologies and Expression Analysis (LTEA) Assay for Alkaline Phosphatase, Placental (ALPP) gene using HepaRG (AID 2283468);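 on AC50: differentiated human HepaRG liver cells in serum-free induction medium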
Procedure, shortened: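 HepaRG, 48 h plating then 48 h dosing, serum-free induction medium, 0.5% DMSO. 8 conc, half-log, max 100 uM, duplicates. Endpoint: ALPP transcript by qRT-PCR, housekeeping-normalized; gain or loss fitted vs DMSO.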

[13] = read-out: Bcl-2 (BAD) gene, BAD (gene 572); assay: LTEA_HepaRG_BAD: Life Technologies and Expression Analysis (LTEA) Assay for Bcl-2 (BAD) gene using HepaRG (AID 2283469)
Procedure, shortened: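 HepaRG, 48 h exposure, 8-pt half-log curve from 100 uM in 0.5% DMSO, duplicates. Readout: TaqMan qRT-PCR for BAD mRNA, housekeeping-normalised (ACTB/GAPDH/POLR2A); gain or loss fitted against DMSO baseline.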

[14] = read-out: Bcl-2 (BAX) gene, BAX (gene 581); assay: LTEA_HepaRG_BAX: Life Technologies and Expression Analysis (LTEA) Assay for Bcl-2 (BAX) gene using HepaRG (AID 2283470)
Procedure, shortened: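 Cells were thawed, plated for 48 h, moved to serum-free induction medium and dosed for 48 h (highest concentration 100 uM, half-log steps, 0.5% DMSO). Total RNA was then analysed for BAX expression by qRT-PCR.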

[15] = read-out: adenosine kinase (ADK) gene, ADK (gene 132); assay: LTEA_HepaRG_ADK: Life Technologies and Expression Analysis (LTEA) Assay for adenosine kinase (ADK) gene using HepaRG (AID 2283471)
Procedure, shortened: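 Differentiated HepaRG cells dosed 48 h in serum-free induction medium, 0.5% DMSO vehicle, eight half-log concentrations from 100 uM, in duplicate. ADK mRNA by TaqMan qRT-PCR normalised to ACTB, GAPDH, POLR2A; bidirectional fit versus DMSO.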

[16] = read-out: Alpha-fetoprotein (AFP) gene, AFP (gene 174); assay: LTEA_HepaRG_AFP: Life Technologies and Expression Analysis (LTEA) Assay for Alpha-fetoprotein (AFP) gene using HepaRG (AID 2283472)
Procedure, shortened: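 Chemicals were tested on differentiated HepaRG cells for 48 hours at eight concentrations up to 100 uM, with 0.5% DMSO as vehicle. AFP expression was then quantified by qRT-PCR and analyzed for gain or loss relative to DMSO.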

BCL2L11 (gene 10018) = assay: LTEA_HepaRG_BCL2L11: Life Technologies and Expression Analysis (LTEA) Assay for Bcl-2 (BCL2L11) gene using HepaRG (AID 2283473)
Procedure, shortened: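 Read-out is BCL2L11 transcript level by qRT-PCR, normalized to three housekeeping genes and fitted bidirectionally against 0.5% DMSO vehicle. HepaRG cells received chemicals for 48 h in serum-free induction medium, 100 uM down in half-log dilutions.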

[17] = read-out: growth arrest and DNA damage 45 (GADD45A), GADD45A (gene 1647); assay: LTEA_HepaRG_GADD45A: Life Technologies and Expression Analysis (LTEA) Assay for growth arrest and DNA damage 45 (GADD45A) using HepaRG (AID 2283458)
Procedure, shortened: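 Transcript induction or loss, quantified by TaqMan qRT-PCR against three housekeeping genes, is the read-out. HepaRG cells received chemicals for 48 h across eight half-log concentrations from 100 uM in 0.5% DMSO; gain and loss fitted relative to DMSO.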

[18] = read-out: ABC Transporter (ABCB1), ABCB1 (gene 5243); assay: LTEA_HepaRG_ABCB1: Life Technologies and Expression Analysis (LTEA) Assay for ABC Transporter (ABCB1) using HepaRG (AID 2283460)
Procedure, shortened: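 HepaRG, 48 h exposure, 8-pt half-log series from 100 uM, 0.5% DMSO vehicle, duplicates. Readout: ABCB1 transcript by Fluidigm TaqMan qRT-PCR, housekeeping-normalized; bidirectional curve fit vs DMSO baseline.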

Measured: AC50

Chain of Broad substrate specificity ATP-binding cassette transporter ABCG2 (Homo sapiens) (Q9UNQ0 whole entry, looked up): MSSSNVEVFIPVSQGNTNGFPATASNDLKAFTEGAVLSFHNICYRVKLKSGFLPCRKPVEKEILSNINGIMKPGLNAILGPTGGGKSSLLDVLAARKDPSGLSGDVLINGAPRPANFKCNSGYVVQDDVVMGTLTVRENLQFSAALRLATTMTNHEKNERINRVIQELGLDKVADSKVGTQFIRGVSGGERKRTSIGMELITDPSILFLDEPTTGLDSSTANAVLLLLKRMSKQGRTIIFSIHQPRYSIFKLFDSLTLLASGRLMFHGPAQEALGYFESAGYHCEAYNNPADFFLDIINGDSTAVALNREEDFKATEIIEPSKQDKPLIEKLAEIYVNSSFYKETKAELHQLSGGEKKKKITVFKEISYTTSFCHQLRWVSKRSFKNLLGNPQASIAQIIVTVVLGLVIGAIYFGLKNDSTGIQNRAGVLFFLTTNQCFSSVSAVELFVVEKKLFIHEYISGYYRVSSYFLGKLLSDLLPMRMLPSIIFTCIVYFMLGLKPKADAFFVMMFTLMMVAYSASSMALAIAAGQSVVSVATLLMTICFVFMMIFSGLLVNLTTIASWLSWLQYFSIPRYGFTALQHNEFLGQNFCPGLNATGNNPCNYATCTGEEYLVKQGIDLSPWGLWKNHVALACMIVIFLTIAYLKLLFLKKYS

C/C=C/c1ccc(OC)cc1
active: [1] 50 µM
not listed: [17] | [18]
inactive: all other assays above

C=CCCCCCCCCCCCC
not listed: [11] | [17] | [18]
inactive: all other assays above

CS(=O)(=O)c1ccc([C@@H](C[C@H]2CCC(=O)C2)C(=O)Nc2cnccn2)cc1Cl
active: [2] 0.753 µM | [3] 1.27 µM | [17] 1.28 µM | [4] 9.92 µM | [18] 1.54 µM | [7] 11 µM | [8] 12.5 µM | [9] 1.29 µM | [12] 2.94 µM | [13] 1.23 µM | [14] 25.4 µM | [15] 0.952 µM | [16] 0.908 µM | BCL2L11 (gene 10018) 1.15 µM
inactive: [5] | [6] | [10]

CCCCC(CC)CO (stereo not given)
active: [1] 39.1 µM
not listed: [11] | [15] | [17]
inactive: all other assays above

COc1ccc(C(=O)Nc2nc3ccccc3c(NCc3ccccc3)c2C#N)cc1
active: [1] 1.39 µM | [5] 16 µM | [7] 13.3 µM | [9] 17.4 µM | [10] 16.5 µM | [11] 13.3 µM | [16] 21.7 µM | BCL2L11 (gene 10018) 10.8 µM
not listed: [17] | [18]
inactive: all other assays above

CN(C)CCCN1c2ccccc2Sc2ccc(Cl)cc21
active: [1] 27.1 µM | [2] 71.3 µM | [3] 79.2 µM | [5] 89.7 µM | [7] 24.7 µM | [8] 89.6 µM | [12] 11.8 µM | [16] 26.6 µM | BCL2L11 (gene 10018) 72.8 µM
inactive: [4] | [18] | [6] | [9] | [10] | [13] | [14]

CC(C)(O)c1ccc(CNC(=O)c2cccnc2Oc2ccc(F)cc2)cc1
active: [1] 67.4 µM | [8] 29.5 µM
not listed: [11] | [15] | [17]
inactive: all other assays above
